Measured values taken from PubChem BioAssay (Tox21).
Values without a mark were called inactive. The source made the active and inactive calls. Calls follow the shape of the dose curve; as a rule, active = well fitted curve in the direction sought with a large enough effect in the repeat runs; inconclusive = weak or mixed curves; inactive = flat fitted curve, though single readings scatter.
% is scaled to controls: 0 for no effect and ±100 for the full control effect.

Test: qHTS assay to test for compound auto fluorescence at 590 nm (red) in HepG2 cell free culture (AID 720684)
Settings: cell-free medium autofluorescence, red 540/590 nm; series mostly up to 46 µM; fluorescence, % of Rose Bengal: at the top concentration
Outline: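 Cell-free; medium MEM + 10% FBS; compound or DMSO added by pintool; read Ex 540/Em 590 nm; Rose Bengal sodium as red reference fluorophore.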
For `CC(C)=CCN1CC[C@]2(C)c3cc(O)ccc3C[C@H]1[C@H]2C`, the “fluorescence, % of Rose Bengal” value was -0.0579% [at 91.3 µM].
With `CN[C@@]1(c2ccccc2Cl)CCCCC1=O` the “fluorescence, % of Rose Bengal” value was 0.167%.
With `CCNC1(c2cccs2)CCCCC1=O` (stereo not given) the “fluorescence, % of Rose Bengal” value was 0.0168% [at 18.6 µM].
For `CNC(C)CC1CCCCC1` (stereo not given), the “fluorescence, % of Rose Bengal” value was 0.0429%.
In the case of `CCC1(c2ccccc2)C(=O)NC(=O)N(C)C1=O` (stereo not given), the “fluorescence, % of Rose Bengal” value is reported as 0.614%.
In the case of `COc1cc([C@@H]2c3cc4c(cc3[C@@H](O)[C@H]3COC(=O)[C@H]23)OCO4)cc(OC)c1O`, the “fluorescence, % of Rose Bengal” value is reported as -0.403%.
With `CN1CC[C@@]23CCCC[C@@H]2[C@@H]1Cc1ccc(O)cc13` the “fluorescence, % of Rose Bengal” value was -0.0994%.
In the case of `CNC(C)Cc1ccccc1` (stereo not given), the “fluorescence, % of Rose Bengal” value is reported as -0.0863% [at 91.3 µM].
With `CN[C@@H](C)Cc1ccccc1` the “fluorescence, % of Rose Bengal” value was 0.0192% [at 91.3 µM].
With `CCCCNC(C)(C)[P+](=O)O` the “fluorescence, % of Rose Bengal” value was 0.185%.
In the case of `O=C1C[C@@H]2OCC=C3CN4CC[C@]56c7ccccc7N1[C@H]5[C@H]2[C@H]3C[C@H]46` (tested in a mixture with another compound), the outcome is reported as “inactive”.
In the case of `O=c1ccc2cc(O[C@@H]3O[C@H](CO)[C@@H](O)[C@H](O)[C@H]3O)c(O)cc2o1`, the “fluorescence, % of Rose Bengal” value is reported as 0.0101% [at 18.6 µM].
With `C/C=C(\CC)C(=O)NC(N)=O` the “fluorescence, % of Rose Bengal” value was 0.32%.
With `C[C@]12CCC(=O)C[C@@H]1CC[C@@H]1[C@@H]2CC[C@@]2(C)[C@H]1CC[C@]2(C)O` the “fluorescence, % of Rose Bengal” value was 0.0009%.
With `Cc1nnc2n1-c1ccc(Cl)cc1C(c1ccccc1)=NC2` the “fluorescence, % of Rose Bengal” value was 0.463%.
For `N#CC(C#N)=Cc1cc(O)c(O)c(O)c1`, the “fluorescence, % of Rose Bengal” value was 0.447%.
For `CCCSc1cc(OC)c(CCN)cc1OC`, the “fluorescence, % of Rose Bengal” value was 0.139% [at 95.7 µM].
With `O=C(O)CCCO` the “fluorescence, % of Rose Bengal” value was -0.0486% [at 95.7 µM].
For `Oc1ccc2c3c1O[C@H]1[C@@H](O)C=C[C@H]4[C@H](C2)NCC[C@@]341`, the “fluorescence, % of Rose Bengal” value was -0.201%.
With `O=P1(N(CCCl)CCCl)NC(OO)CCO1` (stereo not given) the “fluorescence, % of Rose Bengal” value was -0.598%.
With `COC(=O)[C@H]1[C@@H](OC(=O)c2ccccc2)C[C@@H]2CC[C@H]1N2C` the “fluorescence, % of Rose Bengal” value was 0.144% [at 91.3 µM].
With `O=C1CN=C(c2ccccc2)c2cc(Cl)ccc2N1` the “fluorescence, % of Rose Bengal” value was -0.0348%.
With `C=C[C@H]1CN2CC[C@H]1C[C@H]2[C@H](OC(=O)OCC)c1ccnc2ccc(OC)cc12` the “fluorescence, % of Rose Bengal” value was -0.331%.
With `CCc1cc(OC)c(C[C@@H](C)N)cc1OC` the “fluorescence, % of Rose Bengal” value was -0.0183% [at 95.7 µM].
For `CC(C)[C@H]1C(=O)N2CCC[C@H]2[C@]2(O)O[C@](NC(=O)[C@@H]3C[C@@H]4c5cccc6[nH]cc(c56)C[C@H]4N(C)C3)(C(C)C)C(=O)N12`, the “fluorescence, % of Rose Bengal” value was 0.14%.
With `C[C@]12CC[C@H]3[C@@H](CCC4=C(Cl)C(=O)CC[C@@]43C)[C@@H]1CC[C@@H]2O` the “fluorescence, % of Rose Bengal” value was -0.0183%.
With `Clc1ccc(C(Cn2ccnc2)OCc2csc3c(Cl)cccc23)c(Cl)c1` (stereo not given) the “fluorescence, % of Rose Bengal” value was -0.136% [at 18.6 µM].
With `C[C@@H]1[C@@H]2Cc3ccc(O)cc3[C@@]1(C)CCN2CC1CC1` the “fluorescence, % of Rose Bengal” value was -0.0593%.
For `C[C@@H]1[C@H]2Cc3ccc(O)cc3[C@]1(C)CCN2C`, the “fluorescence, % of Rose Bengal” value was 0.0773% [at 95.7 µM].
In the case of `CC(C)C[C@H]1C(=O)N2CCC[C@H]2[C@]2(O)O[C@](NC(=O)[C@@H]3C[C@@H]4c5cccc6[nH]cc(c56)C[C@H]4N(C)C3)(C(C)C)C(=O)N12`, the “fluorescence, % of Rose Bengal” value is reported as 0.322%.
For `[H+].[H+].[Hg+2].[O-]B([O-])[O-].[c-]1ccccc1`, the “fluorescence, % of Rose Bengal” value was 0.0062%.
In the case of `C=CCC1([C@@H](C)CCC)C(=O)NC(=O)NC1=O`, the “fluorescence, % of Rose Bengal” value is reported as -0.0177% [at 91.3 µM].
With `c1ccc2c(c1)Sc1ccccc1N2C[C@@H]1CN2CCC1CC2` the “fluorescence, % of Rose Bengal” value was 0.0219%.
In the case of `C[C@@H](Cc1ccccc1)NCCC(c1ccccc1)c1ccccc1`, the “fluorescence, % of Rose Bengal” value is reported as 0.045% [at 18.6 µM].
In the case of `CC[C@H]1[C@@H]2C[C@H]3[C@@H]4N(C)c5ccccc5[C@]45C[C@@H](C2[C@H]5O)N3[C@@H]1O` (stereo not given in full), the “fluorescence, % of Rose Bengal” value is reported as -0.319% [at 18.6 µM].
With `CC(N)Cc1ccc2c(c1)OCO2` (stereo not given) the “fluorescence, % of Rose Bengal” value was 0.143%.
With `CN1c2ccccc2C(NCCCCCCC(=O)O)c2ccc(Cl)cc2S1(=O)=O` (stereo not given) the “fluorescence, % of Rose Bengal” value was -0.0003%.
In the case of `CN[C@]1(c2ccccc2Cl)CCCCC1=O`, the “fluorescence, % of Rose Bengal” value is reported as 0.002%.
With `C[C@]12CC[C@@H]3c4ccc(OC(=O)N(CCCl)CCCl)cc4CC[C@H]3[C@@H]1CC[C@@H]2OP(=O)(O)O` the outcome was “inactive”.
For `CC(=O)[C@@]1(O)CC[C@H]2[C@@H]3CCC4=CC(=O)CC[C@]4(C)C3(F)[C@@H](O)C[C@@]21C` (stereo not given in full), the “fluorescence, % of Rose Bengal” value was 0.14%.
